Measurements reported in PubChem BioAssay (EPA / NIEHS).
Calls of active or inactive are those of the source. How the source made its calls: active means hit-call score of the fitted dose curve at least 0.9, where 1 is the maximum; inactive means score below 0.9.

Key:
[1] = ATG_CRE_CIS: Attagene CIS-FACTORIAL HepG2 Assay for human cAMP Responsive Element (CRE) binding protein 3 (AID 2282926); conditions: HepG2 CRE cis-reporter, Attagene multiplexed mRNA; actives raise or lower the signal
Procedure, shortened: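 HepG2 cells transiently transfected with cis-element-driven multiple reporter transcription units; CRE reporter mRNA measured 24 h after dosing by RT-PCR, 6-FAM labelling, HpaI digestion and capillary electrophoresis. Bidirectional fit versus DMSO baseline.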

[2] = biological target: CCAAT/enhancer-binding protein beta (Homo sapiens) (UniProt P17676); experiment: ATG_C_EBP_CIS: Attagene CIS-FACTORIAL HepG2 Assay for human CCAAT/Enhancer Binding Protein (C/EBP) beta (AID 2282927); conditions: HepG2 Attagene cis-factorial transcription factor reporter; actives raise or lower the signal
Procedure, shortened: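 Chemical-treated HepG2 cells (24 h) bearing cis-regulated reporter constructs were processed for total RNA, then reverse transcription, PCR amplification, fluorescent primer extension and fragment analysis; gain- and loss-of-signal were fitted against DMSO.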

[3] = ATG_CMV_CIS: Attagene CIS-FACTORIAL HepG2 Assay for human CMV (Internal Marker) (AID 2282928); conditions: HepG2 CMV promoter reporter, transcription factor profiling; actives raise or lower the signal;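 further: endpoint acts as a background internal control marker rather than a target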
Procedure, shortened: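 Cell system: HepG2, transiently transfected multiple reporter units under cis promoters. Exposure: 24 h. Detection: RT-PCR, FAM labeling, HpaI digestion, capillary electrophoresis. Analysis: bidirectional, DMSO baseline.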

[4] = ATG_DR4_LXR_CIS: Attagene CIS-FACTORIAL HepG2 Assay for human Liver X Receptor (LXR), DR4 submotif (AID 2282929); conditions: HepG2 Attagene DR4 cis-reporter, mRNA transcription; actives raise or lower the signal
Procedure, shortened: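 The endpoint is DR4-element-driven reporter transcripts after 24 h chemical exposure of transfected HepG2 cells. These were measured via RT-PCR and capillary electrophoresis, and gain or loss of signal was fitted relative to DMSO controls.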

[5] = ATG_AP_1_CIS: Attagene CIS-FACTORIAL HepG2 Assay for human Activator Protein 1 (AP-1) (AID 2282931); conditions: HepG2 Attagene cis-factorial AP-1 reporter mRNA; actives raise or lower the signal
Procedure, shortened: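 Readout is reporter transcript level from endogenous transcription factor activity, quantified by RT-PCR with fluorescent primer extension and capillary electrophoresis. Transiently transfected HepG2 cells, 24 h exposure. Curves fitted both directions versus DMSO.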

[6] = ATG_AP_2_CIS: Attagene CIS-FACTORIAL HepG2 Assay for human Activator Protein 2 (AP-2) (AID 2282932); conditions: HepG2 AP-2 cis-reporter, Attagene transcription factor profiling; actives raise or lower the signal
Procedure, shortened: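 HepG2 cells were transiently transfected with multiple cis-promoter reporter transcription units and dosed for 24 h. Reporter mRNA was measured by RT-PCR with capillary electrophoresis fluorescence; bidirectional fits relative to DMSO baseline.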

[7] = ATG_BRE_CIS: Attagene CIS-FACTORIAL HepG2 Assay for human Bone Morphogenetic Protein (BMP) Response Element (BRE) (AID 2282933); conditions: HepG2 BMP response element reporter, Attagene transcription factor profiling; actives raise or lower the signal
Procedure, shortened: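 Fluorescence-labelled reporter cDNA fragments, separated by capillary electrophoresis, gave the signal for this component of a 52-readout multiplex. HepG2 cells were transfected, exposed to chemicals for 24 h, and compared with DMSO using bidirectional fitting.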

[8] = biological target: Retinoic acid receptor alpha (Homo sapiens) (UniProt P10276); experiment: ATG_DR5_RAR_CIS: Attagene CIS-FACTORIAL HepG2 Assay for human Retinoic Acid Receptor Alpha (RARE), DR5 submotif (AID 2282934); conditions: HepG2 Attagene cis-factorial RARE DR5 reporter, mRNA; actives raise or lower the signal
Procedure, shortened: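 Transfected HepG2 reporter cells are exposed to chemicals for 24 h. Then RNA is extracted and the DR5 element reporter transcript is measured by RT-PCR and capillary electrophoresis, with bidirectional curve fitting relative to DMSO.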

[9] = biological target: Aryl hydrocarbon receptor (Homo sapiens) (UniProt P35869); experiment: ATG_Ahr_CIS: Attagene CIS-FACTORIAL HepG2 Assay for human Aryl Hydrocarbon Receptor (Ahr) (AID 2282930); conditions: HepG2 AhR cis-factorial reporter transcription; actives raise or lower the signal
Procedure, shortened: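 Following 24 h of chemical dosing, transfected HepG2 liver cells with cis-driven reporter units were lysed for RNA; reporter mRNA was quantified via RT-PCR and capillary electrophoresis, and responses fitted bidirectionally from DMSO.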

Measured: AC50

Retinoic acid receptor alpha (Homo sapiens), sequence (P10276 whole entry, looked up): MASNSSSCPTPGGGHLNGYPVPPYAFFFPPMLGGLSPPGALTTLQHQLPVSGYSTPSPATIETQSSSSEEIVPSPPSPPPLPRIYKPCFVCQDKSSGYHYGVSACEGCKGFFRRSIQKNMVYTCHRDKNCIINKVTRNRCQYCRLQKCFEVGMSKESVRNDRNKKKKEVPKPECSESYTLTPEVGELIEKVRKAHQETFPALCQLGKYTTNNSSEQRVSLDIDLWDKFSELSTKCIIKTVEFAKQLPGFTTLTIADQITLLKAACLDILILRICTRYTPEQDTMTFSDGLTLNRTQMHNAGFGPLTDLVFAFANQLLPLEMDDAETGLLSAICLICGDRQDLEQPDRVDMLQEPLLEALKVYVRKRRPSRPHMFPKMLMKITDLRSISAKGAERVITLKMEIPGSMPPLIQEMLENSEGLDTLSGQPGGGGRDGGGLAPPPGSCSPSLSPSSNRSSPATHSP
CCAAT/enhancer-binding protein beta (Homo sapiens), sequence (P17676 whole entry, looked up, the tested form may be a part): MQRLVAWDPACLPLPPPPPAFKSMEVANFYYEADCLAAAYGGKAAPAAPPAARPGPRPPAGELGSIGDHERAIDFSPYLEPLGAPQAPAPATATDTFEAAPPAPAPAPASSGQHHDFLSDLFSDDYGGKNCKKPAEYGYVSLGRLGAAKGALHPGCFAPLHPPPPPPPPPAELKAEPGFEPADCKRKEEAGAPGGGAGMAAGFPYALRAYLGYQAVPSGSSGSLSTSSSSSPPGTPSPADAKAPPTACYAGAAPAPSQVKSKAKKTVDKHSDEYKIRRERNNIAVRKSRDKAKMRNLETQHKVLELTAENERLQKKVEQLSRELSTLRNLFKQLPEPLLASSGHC
Aryl hydrocarbon receptor (Homo sapiens), sequence (P35869 whole entry, looked up): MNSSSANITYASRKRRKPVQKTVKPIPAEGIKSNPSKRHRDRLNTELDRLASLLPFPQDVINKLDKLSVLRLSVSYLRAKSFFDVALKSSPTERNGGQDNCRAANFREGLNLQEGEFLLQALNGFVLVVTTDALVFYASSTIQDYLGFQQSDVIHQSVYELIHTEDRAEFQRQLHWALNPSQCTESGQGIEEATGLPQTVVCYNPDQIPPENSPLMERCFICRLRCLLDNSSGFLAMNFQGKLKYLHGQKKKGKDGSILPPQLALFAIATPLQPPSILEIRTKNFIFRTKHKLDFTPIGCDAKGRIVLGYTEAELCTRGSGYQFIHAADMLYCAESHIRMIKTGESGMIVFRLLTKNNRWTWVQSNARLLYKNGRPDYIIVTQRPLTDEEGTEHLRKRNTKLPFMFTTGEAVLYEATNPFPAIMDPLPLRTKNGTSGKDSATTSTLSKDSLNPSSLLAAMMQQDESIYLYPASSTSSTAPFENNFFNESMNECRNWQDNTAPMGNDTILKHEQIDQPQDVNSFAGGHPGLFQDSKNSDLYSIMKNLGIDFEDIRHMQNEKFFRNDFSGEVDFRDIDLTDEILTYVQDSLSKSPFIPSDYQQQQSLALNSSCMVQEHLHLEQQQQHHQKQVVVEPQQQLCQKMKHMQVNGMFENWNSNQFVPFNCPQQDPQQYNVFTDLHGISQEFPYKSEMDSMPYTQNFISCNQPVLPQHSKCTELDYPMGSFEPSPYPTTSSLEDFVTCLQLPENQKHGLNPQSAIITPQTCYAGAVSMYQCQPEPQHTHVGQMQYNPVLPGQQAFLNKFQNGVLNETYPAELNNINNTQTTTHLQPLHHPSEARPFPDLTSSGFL

CC(=O)Nc1cc(S(=O)(=O)O)cc2cc(S(=O)(=O)O)c(N=Nc3ccccc3)c(O)c12
not listed: [9]
inactive: all other assays above

OCC=Cc1ccccc1
inactive: [1] | [2] | [4] | [5] | [6]
active: [9] 50.1 µM

O=C(C=Cc1ccccc1)OCCCc1ccccc1
not listed: [4] | [7] | [9]
inactive: all other assays above

CCCCCCCCCCCCCC(=O)OCC
not listed: [4] | [9]
inactive: all other assays above

NNC(=O)OCc1ccccc1
not listed: [4] | [8]
inactive: all other assays above

CCC(CC)CO
not listed: [4] | [8]
inactive: all other assays above

CC=CC(=O)C1=C(C)C=CCC1(C)C
not listed: [4] | [5] | [8]
inactive: all other assays above

OCCCO
not listed: [4] | [8]
inactive: all other assays above

CC(C)(C)c1ccc(S)cc1
not listed: [3] | [7] | [8]
inactive: all other assays above

CCn1cc(C(=O)O)c(=O)c2ccc(C)nc21
not listed: [4] | [9]
inactive: all other assays above

NS(=O)(=O)c1cc(C(=O)O)c(NCc2ccco2)cc1Cl
not listed: [4] | [5]
inactive: all other assays above

CCCCCCCCCCCCCCCCCC(=O)OCCCCCCCCCCCCCC(C)C
not listed: [4] | [7] | [8]
inactive: all other assays above

CC(CO)c1ccccc1 (centres undefined)
not listed: [4] | [5] | [8]
inactive: all other assays above

CC(C)C(=O)c1ccccc1
not listed: [4]
inactive: all other assays above

CC(=O)OCC=C(C)CCC=C(C)CCC=C(C)C
active: [3] 63.2 µM | [4] 33.4 µM | [5] 48.1 µM | [6] 145 µM
inactive: [1] | [2] | [7] | [8]

CC(C)=CC(=O)O
not listed: [5] | [8] | [9]
inactive: all other assays above

CCOC(=O)CC(C)C
not listed: [4] | [8]
inactive: all other assays above

CC/C=C\C#N
not listed: [4] | [8]
inactive: all other assays above

CC(=O)CCC=C(C)CCC=C(C)C
not listed: [4] | [5] | [8]
inactive: all other assays above

NC(=O)NC(N)=O
not listed: [4] | [8]
inactive: all other assays above

CCCCCCC(C)O (centres undefined)
not listed: [4] | [8]
inactive: all other assays above

N#CCCNCCC#N
not listed: [3] | [8]
inactive: all other assays above

O=C(O)CS
not listed: [4] | [8]
inactive: all other assays above

CC1=CC[C@@H]2C[C@H]1C2(C)C
not listed: [9]
inactive: all other assays above

CCC(C)(CCCC(C)C)OC(C)=O (centres undefined)
active: [9] 71.4 µM
not listed: [4] | [8]
inactive: all other assays above

CC(C)Cc1ccccc1
not listed: [3] | [4]
inactive: all other assays above

CC(=O)C1=C(C)[C@@H]2C[C@@]3(C1)[C@H](C)CC[C@H]3C2(C)C
active: [1] 76.3 µM | [4] 58.8 µM | [9] 55.3 µM | [5] 76.9 µM
inactive: [2] | [6] | [7]

[O-]/[N+](=N\O)c1ccccc1
active: [9] 4.26 µM
not listed: [3] | [8]
inactive: all other assays above

C=C1CC/C=C(\C)CC[C@@H]2[C@@H]1CC2(C)C
active: [1] 124 µM | [3] 42.4 µM | [4] 61.3 µM
inactive: [9] | [5] | [6]

CCCCCc1cccc(=O)o1
not listed: [3] | [8] | [9]
inactive: all other assays above
